Data as given in the supplement of paper PMC8047044.

system: Neuro-2a; experiment: neurite formation score, plate-normalized to DMSO control mean 5.04 (score (0-8 scale)); higher = more or longer neurites; conditions: 1 µM
Procedure: (§1)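 Neuro-2a mouse neuroblastoma cells in PLL-coated 96-well plates were pre-treated for 1 h in DMEM(+) with each kinase inhibitor at 1 µM, then switched to serum-free DMEM(-) with inhibitor to induce neurite outgrowth and fixed about 2-3 h later. Three blinded observers scored neurite formation from 0 (no neurites) to 8 (long neurites on almost all cells).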

Compound | neurite formation score
O=C1NC(=O)/C(=C/c2ccc3nccc(-c4ccncc4)c3c2)S1 | 4.14
Oc1ccc2ccccc2c1SSc1c(O)ccc2ccccc12 | 3.88
Cc1cc(Nc2cc(N3CCN(C)CC3)nc(Sc3ccc(NC(=O)C4CC4)cc3)n2)n[nH]1 [VX-680 (MK-0457,Tozasertib)] | 5.02
O=c1oc2c(O)c(O)cc3c(=O)oc4c(O)c(O)cc1c4c23 [Ellagic acid] | 4.47
Cc1c(Cn2c(C)nc3c(C(=O)O)cc(N4CCOCC4)cc32)cccc1C(F)(F)F | 4.88
CNC(=O)c1cc(Oc2ccc3nc(N[C@@H]4CCCC[C@H]4O)sc3c2)ccn1 | 3.21
CCOc1cc2ncc(C#N)c(Nc3ccc(F)c(Cl)c3)c2cc1NC(=O)/C=C/CN(C)C [Pelitinib (EKB-569)] | 3.91
O=C1NC(=O)/C(=C\c2ccc3nccnc3c2)S1 | 4.14
CCN1C(=CC(C)=O)Sc2ccc(OC)cc21 | 4.96
C[C@@H]1CN(CC(=O)Nc2ccc3c(c2)Cc2cccc(-c4cc(=O)cc(N5CCOCC5)o4)c2S3)C[C@H](C)O1 | 3.9
C=CC(=O)Nc1ccc2ncnc(Nc3cccc(Br)c3)c2c1 | 4.24
COc1ccc2c(c1)c(C1=C(c3c[nH]c4ccccc34)C(=O)NC1=O)cn2CCCN(C)C | 5.24
Cc1cc(C(=O)NOCCO)c(Nc2ccc(I)cc2F)n(C)c1=O | 3.96
O=C(COc1ccc(Cl)cc1)NC1CCC(NC(=O)COc2ccc(Cl)cc2)CC1 (stereo not drawn) [ISRIB (trans-isomer)] | 4.54
Nc1nc(NCCNc2ncc(-n3ccnc3)c(-c3ccc(Cl)cc3Cl)n2)ccc1[N+](=O)[O-] | 5.29
O=C1NC(=O)C(c2cnc3ccccn23)=C1c1cn2c3c(cc(F)cc13)CN(C(=O)N1CCCCC1)CC2 | 3.47
Cc1ncc(CCCN(C)C)cc1Nc1ncc2c(n1)-c1ccc(C(F)(F)F)cc1NC(=S)C2 | 5.29
NC1(C(=O)N[C@@H](CCO)c2ccc(Cl)cc2)CCN(c2ncnc3[nH]ccc23)CC1 | 5.57
N#C/C(=C\c1ccc(O)c(O)c1)C(=O)NCc1ccccc1 | 4.02

Compound | neurite formation score
CCN1CCN(c2ccc(Nc3cc(N(C)C(=O)Nc4c(Cl)c(OC)cc(OC)c4Cl)ncn3)cc2)CC1 | 3.8
COc1cc2nccc(Oc3ccc(NC(=O)Nc4cc(C)on4)c(Cl)c3)c2cc1OC [Tivozanib (AV-951)] | 4.24
C[C@@H](Oc1ccc2[nH]nc(/C=C/c3cnn(CCO)c3)c2c1)c1c(Cl)cncc1Cl | 1.02
O=C(Nc1cc(C(F)(F)F)cc(C(F)(F)F)c1)c1cc(Cl)ccc1O | 2.8
O=C(Nc1ccccc1C(=O)NC1CCCCNC1=O)c1cc2ccccc2s1 (centres undefined) | 3.54
O=C(Nc1cccnc1)c1cc(-c2ccnc(F)c2)ccc1OCc1ccccc1 | 3.88
FC(F)(F)c1ccc(/C=C/c2nc(COc3ccc(CCCCn4ccnn4)cc3)co2)cc1 [Mubritinib (TAK 165)] | 4.47
CC[C@@H]1C(=O)N(C)c2cnc(Nc3ccc(C(=O)NC4CCN(C)CC4)cc3OC)nc2N1C1CCCC1 | 5.02
C[C@H](NC(=O)/C(C#N)=C/c1cccc(Br)n1)c1ccccc1 | 4.36
C=CC(=O)Nc1cccc(Sc2nc(Nc3ccc(N4CCN(C)CC4)cc3)ncc2Cl)c1 | 4.91
Nc1ncnc2c1c(-c1cnc3[nH]ccc3c1)nn2C1CCCC1 | 3.21
NC(=O)c1cnc(N[C@@H]2CCCC[C@@H]2N)nc1Nc1cccc(-n2nccn2)c1 | 4.36
Cc1cc(C)c(/C=C2\C(=O)Nc3ccccc32)[nH]1 | 5.02
Cc1cc(Nc2nc(N[C@@H](C)c3ncc(F)cn3)ncc2Cl)[nH]n1 | 3.8
Cc1nc(NC(=O)N2CCC[C@H]2C(N)=O)sc1-c1csc(C(C)(C)C)n1 | 4.57
O=c1cc(N2CCOCC2)oc2c(-c3ccccc3)cccc12 | 5.24
O=C(O)c1ccc(-c2c[nH]c3ncc(-c4ccccc4)cc23)cc1C1CCCC1 | 5.29
Cn1cnc2c(F)c(Nc3ccc(Br)cc3F)c(C(=O)NOCCO)cc21 | 3.24

system: Neuro-2a; experiment: as above; conditions: 0.1 µM
Procedure: as §1, with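 “at 0.1” for “at 1”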

Compound | neurite formation score
O=C1NC(=O)/C(=C/c2ccc3nccc(-c4ccncc4)c3c2)S1 | 5.42
Oc1ccc2ccccc2c1SSc1c(O)ccc2ccccc12 | 5.42
Cc1cc(Nc2cc(N3CCN(C)CC3)nc(Sc3ccc(NC(=O)C4CC4)cc3)n2)n[nH]1 [VX-680 (MK-0457,Tozasertib)] | 3.58
O=c1oc2c(O)c(O)cc3c(=O)oc4c(O)c(O)cc1c4c23 [Ellagic acid] | 4.42
Cc1c(Cn2c(C)nc3c(C(=O)O)cc(N4CCOCC4)cc32)cccc1C(F)(F)F | 4.08
CNC(=O)c1cc(Oc2ccc3nc(N[C@@H]4CCCC[C@H]4O)sc3c2)ccn1 | 4.75
CCOc1cc2ncc(C#N)c(Nc3ccc(F)c(Cl)c3)c2cc1NC(=O)/C=C/CN(C)C [Pelitinib (EKB-569)] | 4.38
O=C1NC(=O)/C(=C\c2ccc3nccnc3c2)S1 | 5.09
CCN1C(=CC(C)=O)Sc2ccc(OC)cc21 | 4.92
C[C@@H]1CN(CC(=O)Nc2ccc3c(c2)Cc2cccc(-c4cc(=O)cc(N5CCOCC5)o4)c2S3)C[C@H](C)O1 | 5.21
C=CC(=O)Nc1ccc2ncnc(Nc3cccc(Br)c3)c2c1 | 3.71
COc1ccc2c(c1)c(C1=C(c3c[nH]c4ccccc34)C(=O)NC1=O)cn2CCCN(C)C | 5.54
Cc1cc(C(=O)NOCCO)c(Nc2ccc(I)cc2F)n(C)c1=O | 3.92
O=C(COc1ccc(Cl)cc1)NC1CCC(NC(=O)COc2ccc(Cl)cc2)CC1 (stereo not drawn) [ISRIB (trans-isomer)] | 4.42
Nc1nc(NCCNc2ncc(-n3ccnc3)c(-c3ccc(Cl)cc3Cl)n2)ccc1[N+](=O)[O-] | 4.92
O=C1NC(=O)C(c2cnc3ccccn23)=C1c1cn2c3c(cc(F)cc13)CN(C(=O)N1CCCCC1)CC2 | -0.576
Cc1ncc(CCCN(C)C)cc1Nc1ncc2c(n1)-c1ccc(C(F)(F)F)cc1NC(=S)C2 | 4.92
NC1(C(=O)N[C@@H](CCO)c2ccc(Cl)cc2)CCN(c2ncnc3[nH]ccc23)CC1 | 5.38
N#C/C(=C\c1ccc(O)c(O)c1)C(=O)NCc1ccccc1 | 4.58

Compound | neurite formation score
CCN1CCN(c2ccc(Nc3cc(N(C)C(=O)Nc4c(Cl)c(OC)cc(OC)c4Cl)ncn3)cc2)CC1 | 4.09
COc1cc2nccc(Oc3ccc(NC(=O)Nc4cc(C)on4)c(Cl)c3)c2cc1OC [Tivozanib (AV-951)] | 4.71
C[C@@H](Oc1ccc2[nH]nc(/C=C/c3cnn(CCO)c3)c2c1)c1c(Cl)cncc1Cl | 4.92
O=C(Nc1cc(C(F)(F)F)cc(C(F)(F)F)c1)c1cc(Cl)ccc1O | 4.76
O=C(Nc1ccccc1C(=O)NC1CCCCNC1=O)c1cc2ccccc2s1 (centres undefined) | 3.75
O=C(Nc1cccnc1)c1cc(-c2ccnc(F)c2)ccc1OCc1ccccc1 | 5.08
FC(F)(F)c1ccc(/C=C/c2nc(COc3ccc(CCCCn4ccnn4)cc3)co2)cc1 [Mubritinib (TAK 165)] | 4.76
CC[C@@H]1C(=O)N(C)c2cnc(Nc3ccc(C(=O)NC4CCN(C)CC4)cc3OC)nc2N1C1CCCC1 | 4.58
C[C@H](NC(=O)/C(C#N)=C/c1cccc(Br)n1)c1ccccc1 | 4.58
C=CC(=O)Nc1cccc(Sc2nc(Nc3ccc(N4CCN(C)CC4)cc3)ncc2Cl)c1 | 4.71
Nc1ncnc2c1c(-c1cnc3[nH]ccc3c1)nn2C1CCCC1 | 4.42
NC(=O)c1cnc(N[C@@H]2CCCC[C@@H]2N)nc1Nc1cccc(-n2nccn2)c1 | 4.92
Cc1cc(C)c(/C=C2\C(=O)Nc3ccccc32)[nH]1 | 5.25
Cc1cc(Nc2nc(N[C@@H](C)c3ncc(F)cn3)ncc2Cl)[nH]n1 | 3.09
Cc1nc(NC(=O)N2CCC[C@H]2C(N)=O)sc1-c1csc(C(C)(C)C)n1 | 5.21
O=c1cc(N2CCOCC2)oc2c(-c3ccccc3)cccc12 | 4.21
O=C(O)c1ccc(-c2c[nH]c3ncc(-c4ccccc4)cc23)cc1C1CCCC1 | 3.92
Cn1cnc2c(F)c(Nc3ccc(Br)cc3F)c(C(=O)NOCCO)cc21 | 5.38
